# CYP2C19 inhib: human CYP2C19 inhibition; AID 778; actives 21% (n = 96,000); inhibition, % at 5 µM; CYP2C19 Supersomes, luciferin-H EGE luminescence, 30 min;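 active = CYP2C19 inhibition above a set limit at 5 µM in the primary screen, cut at about 50% in these data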;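 note: plate controls were negative control wells for no effect and 2.5 mM tranylcypromine positive control for full effect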
# Target sequence (P33261 whole entry, looked up): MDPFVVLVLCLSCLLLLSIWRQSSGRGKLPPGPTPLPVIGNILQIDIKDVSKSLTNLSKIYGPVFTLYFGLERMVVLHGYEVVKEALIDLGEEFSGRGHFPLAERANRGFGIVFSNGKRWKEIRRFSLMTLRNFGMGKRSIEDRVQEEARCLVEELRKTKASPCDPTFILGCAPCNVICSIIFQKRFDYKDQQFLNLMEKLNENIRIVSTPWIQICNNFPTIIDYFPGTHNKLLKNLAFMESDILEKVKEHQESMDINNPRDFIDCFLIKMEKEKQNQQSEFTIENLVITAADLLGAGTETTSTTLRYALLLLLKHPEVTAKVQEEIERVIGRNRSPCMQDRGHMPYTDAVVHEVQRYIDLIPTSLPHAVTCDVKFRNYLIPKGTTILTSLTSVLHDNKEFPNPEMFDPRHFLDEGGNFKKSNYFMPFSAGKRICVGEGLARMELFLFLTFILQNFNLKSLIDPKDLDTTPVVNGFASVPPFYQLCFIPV
# CYP2C9 inh: human CYP2C9 inhibition; AID 777; actives 20% (n = 96,000); inhibition, % at 5 µM; CYP2C9 Supersomes, luciferin-H conversion, luminescence;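 active = blocking of liver enzyme CYP2C9 beyond about 50% at 5 µM, limit read from the data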
# PostGolgi ctrl: inhibits growth of the yeast control strain; efflux-deficient yeast background strain, growth absorbance A615, 16 h; inhibition, % at 10 µM; actives 5% (n = 98,000); AID 738
# CYP2C19 act: cytochrome P450 2C19 (human) activation | recombinant CYP2C19, luciferin-H EGE luminescence; hits give high values; 0 = fully inhibited enzyme, 1 = untreated enzyme | P33261 | activation factor at 5 µM | 96,000 tested, under 10 active;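 active = activation factor of at least 2 at 5 µM in the primary screen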;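 note: 0 = wells with 2.5 mM tranylcypromine and 1 = vehicle-only wells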
# CYP2C9 act: increases human cytochrome P450 2C9 activity; activation factor at 5 µM; P11712; actives 1.4% (n = 96,000); recombinant CYP2C9, luciferin-H conversion, luminescence; hits give high values; factor 1 = untreated enzyme, 0 = blocked;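 active = activation factor of 2 or more for CYP2C9 at a 5 µM dose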;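 note: 0 = sulfaphenazole-blocked wells and 1 = vehicle-only wells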
# PostGolgi yeast: growth inhibition of a yeast mutant, post-Golgi transport screen; post-Golgi transport phenotypic cell assay; inhibition, % at 10 µM; actives 0.9% (n = 98,000); AID 739;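 note: yeast cells grown in 1536-well plates; yeast grown about 18 h at 30C before absorbance read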
# * marks the source's active call; other numbers are inactive results; / = not tested or not shown. Rows were chosen to be rich in hits. Some 32% of all compounds tested hit in one or more screens of this group. Cut-off read from the data, not from the text of the source, unless noted: active = inhibition above about 30%; inactive = the rest.
SMILES,CYP2C19 inhib,CYP2C9 inh,PostGolgi ctrl,CYP2C19 act,CYP2C9 act,PostGolgi yeast
CCN1CCCC1CNC(=O)C(=O)Nc1ccc(OC)cc1 (stereo unspecified),-11,-9,42*,1.1,1.1,-18
CC(=O)N1N=C(c2cccc(Cl)c2)OC1c1ccc(C(C)C)cc1 (stereo unspecified),83*,88*,35*,0.2,0.1,14
Cc1ccc(CSc2nnc(-c3ccncc3)n2CC2CCCO2)cc1 (stereo unspecified),60*,25,11,0.4,0.7,14
COc1ccc(N2CCN(C(=O)CC(NC(N)=O)c3cccc(Oc4ccccc4)c3)CC2)cc1 (stereo unspecified),64*,39,13,0.4,0.6,10
COc1ccc(OC(C)C(=O)N2CCOCC2)cc1 (stereo unspecified),15,-3,15,0.8,1,5
CCS(=O)(=O)N1Cc2ccccc2CC1C(=O)NC(C)C12CC3CC(CC(C3)C1)C2 (stereo unspecified),-12,17,36*,1.1,0.8,4
CCN(Cc1ccccc1)S(=O)(=O)c1ccc2oc(C(=O)O)c(C)c2c1,2,98*,-3,1,0,9
O=C1CC(c2ccccc2)CC(O)=C1C=NCCN1CCNCC1 (stereo unspecified),-7,-8,1,1.1,1.1,1
N/C(COc1ccccc1)=N\NS(=O)(=O)c1ccccc1,21,-19,1,0.8,1.2,6
CC(OC(=O)c1cccnc1SCc1cc(=O)n2ccccc2n1)c1ccccn1 (stereo unspecified),36,60*,10,0.6,0.4,-5
O=C(NCCN1C(=O)C2C3C=CC(C3)C2C1=O)Nc1ccc(Br)cc1 (stereo unspecified),94*,55*,6,0.1,0.4,6
CCN(CC)C(=O)N1c2ccccc2C=Cc2ccccc21,63*,41,26,0.4,0.6,1
c1coc(-c2nn3c(Cn4nnc5ccccc54)nnc3s2)c1,76*,45,9,0.2,0.5,0
CC(=O)N1CCN(c2ccc(NCc3ccccc3)cc2)CC1,10,24,4,0.9,0.8,-6
CC1CN(Cc2nc3c(c(=O)[nH]c(=O)n3C)n2CC(N)=O)CC(C)O1 (stereo unspecified),-16,12,12,1.2,0.9,-7
O=C(Nc1ccc(F)cc1F)c1sccc1SCc1cccc(C(F)(F)F)c1,26,58*,13,0.7,0.4,-2
CC(=O)c1c(C)oc(C)c1CSCc1ccc(C(=O)O)o1,3,2,-2,1,1,-7
CCOC(=O)c1sc(C)c2c(=O)n(CCCN3CCOCC3)cnc12,-14,-20,-2,1.1,1.2,21
COc1ccc(CCNC(=O)COc2nsnc2N2CCOCC2)cc1OC,9,15,5,0.9,0.9,-3
CC(C)CCn1c(N2CCN(Cc3ccccc3)CC2)nc2c1c(=O)[nH]c(=O)n2C,77*,76*,/,0.2,0.2,/
Cc1ccnc(SCCn2c(N3CCC(C)CC3)nc3c2c(=O)[nH]c(=O)n3C)n1,2,9,11,1,0.9,-2
CCn1c(SCC(=O)Nc2oc(-c3ccccc3)c(-c3ccccc3)c2C#N)nnc1-c1cc(OC)cc(OC)c1,59*,100*,0,0.4,0,-4
Oc1[nH]c2ccccc2c1C=Nc1ccc2c(c1)OCCO2,18,-3,18,0.8,1,-11
COc1ccc(N(CC(=O)NCCSC2CCCCC2)S(C)(=O)=O)c(OC)c1,22,-91,7,0.8,1.9,4
Cn1c(NC(=O)c2cc(-c3ccc4c(c3)OCO4)nc3ccccc23)cc(=O)n(C)c1=O,30,73*,8,0.7,0.3,-2
SMILES,CYP2C19 inhib,CYP2C9 inh,PostGolgi ctrl,CYP2C19 act,CYP2C9 act,PostGolgi yeast
CCCC(c1nnnn1C1CCCCC1)N1CCN(c2ncccn2)CC1 (stereo unspecified),36,81*,37*,0.6,0.2,1
CCCCCCSc1nc(O)c(C2OC(=O)c3c2ccc(OC)c3OC)c(=O)n1-c1ccccc1 (stereo unspecified),10,39,12,0.9,0.6,-6
COCc1c(C)cc(C)c(/C=N/O)c1C,-2,-21,/,1,1.2,/
CC(C)NC(=O)c1ccc(-c2cccc(C(F)(F)F)c2)o1,7,-35,3,0.9,1.4,14
CCn1ccc(C(=O)Oc2ccc(Cl)cc2)n1,30,30,18,0.7,0.7,-9
O=C(Nc1ccccc1)c1cccc(-c2nnc(-c3ccccc3)o2)c1,-2,20,-2,1,0.8,-1
O=C(CCSc1ccccc1)Nc1ccc(OCc2ccccc2)cc1,-5,6,12,1,0.9,-6
O=C(CCCN1C(=O)c2cccc3cccc(c23)C1=O)N1CCc2ccccc2C1,52*,-296,8,0.5,4*,23
C=CCc1c(C)nc(SCc2nc3ccccc3c(=O)[nH]2)[nH]c1=O,16,67*,5,0.8,0.3,-3
NS(=O)(=O)c1ccc(S(=O)(=O)N(Cc2ccccc2F)CC2CCCO2)cc1 (stereo unspecified),11,3,3,0.9,1,-1
O=C1Nc2ccc(F)cc2C12SCCS2,43,-127,4,0.6,2.3*,-1
Cc1ccc(S(=O)(=O)NCc2ccncc2)cc1,97*,24,-5,0,0.8,4
NC(=O)C1CCCN(S(=O)(=O)c2ccccc2)C1 (stereo unspecified),23,-19,5,0.8,1.2,-2
O=C(COC(=O)CCCNC(=O)c1ccc(Cl)cc1)NC1CC1,-15,-12,-2,1.2,1.1,2
Cn1c(CN2CCN(c3ccc(Cl)cc3)CC2)nc2ccccc21,64*,15,6,0.4,0.9,5
CCOC(=O)N1CCN(C(=O)CSc2ncnc3ccccc23)CC1,-7,4,-3,1.1,1,21
Oc1ccc(Br)cc1CN1CCCCCCC1,57*,-9,11,0.4,1.1,3
Cc1cc(C)c2cc(CN(CCO)Cc3nnnn3Cc3ccc(F)cc3)c(=O)[nH]c2c1,40,25,-1,0.6,0.7,10
Cc1ccc(Nc2nc(Cl)nc(N(C)C#N)n2)cc1,12,38,3,0.9,0.6,13
O=S(=O)(c1cccc(-c2nc3ccccc3s2)c1)N1CCCC1,34,79*,34*,0.7,0.2,10
COc1ccc(NC(=O)C2CCCN2S(=O)(=O)c2ccc(F)cc2)cc1 (stereo unspecified),64*,93*,-1,0.4,0.1,-1

# Bioassay records: PubChem, several laboratories
